Compound activity from PubChem.
PHOSPHO1 inh: PubChem AID 1565; 290,000 tested, 1.1% active; inhibition, % at 13.3 µM; recombinant PHOSPHO1, absorbance phosphatase assay; in the data active = inhibition above about 60%
PABP FP inh: PABP poly(A) RNA binding inhibitors, primary screen, biochemical, fluorescence polarization, uHTS | 290,000 tested, 1% active | calls only at 35 µM | AID 2014, 2009;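 note: calls also rest on retests at 20 µM and on dose response follow-up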
AI-2 QS modul: Vibrio harveyi AI-2 quorum sensing modulators, primary screen, JMH597 strain, luminescence/OD600 ratio | 300,000 tested, 0.4% active | activity change, % at 7.5 µM | Vibrio harveyi JMH597 AI-2 luminescence/OD600 ratio, 9 h; stronger effect = lower value; strain lacks LuxN and CqsS sensors; 0 = neutral-control median; in the data active = activity change below about -75%, passing the limit was not always enough; inconclusive = no clear call, values can overlap the other calls;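 note: luminescence divided by OD600 gain over 9 h not by final OD600 alone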
ABCB6 inh 2: ABCB6 transporter inhibitors, primary screen, K562-ABCB6 cells, flow cytometry, MLPCN library; fluorescence ratio to DMSO, % at 10 µM; AID 602162, 2011; 360,000 tested, 0.19% active; ATP-binding cassette sub-family B member 6 (Homo sapiens), Q9NP58; K562-ABCB6 porphyrin accumulation, 1 h; stronger effect = lower value;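 active = fluorescence ratio to DMSO below 75%, the collection mean minus 3 SD; inconclusive = too few cells collected in the well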;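 note: signal is porphyrin accumulated inside mitochondria; 100% equals median channel fluorescence of DMSO control wells; lower ratio means ABCB6 inhibition with less porphyrin fluorescence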
Target sequence (Q9NP58 whole entry, looked up): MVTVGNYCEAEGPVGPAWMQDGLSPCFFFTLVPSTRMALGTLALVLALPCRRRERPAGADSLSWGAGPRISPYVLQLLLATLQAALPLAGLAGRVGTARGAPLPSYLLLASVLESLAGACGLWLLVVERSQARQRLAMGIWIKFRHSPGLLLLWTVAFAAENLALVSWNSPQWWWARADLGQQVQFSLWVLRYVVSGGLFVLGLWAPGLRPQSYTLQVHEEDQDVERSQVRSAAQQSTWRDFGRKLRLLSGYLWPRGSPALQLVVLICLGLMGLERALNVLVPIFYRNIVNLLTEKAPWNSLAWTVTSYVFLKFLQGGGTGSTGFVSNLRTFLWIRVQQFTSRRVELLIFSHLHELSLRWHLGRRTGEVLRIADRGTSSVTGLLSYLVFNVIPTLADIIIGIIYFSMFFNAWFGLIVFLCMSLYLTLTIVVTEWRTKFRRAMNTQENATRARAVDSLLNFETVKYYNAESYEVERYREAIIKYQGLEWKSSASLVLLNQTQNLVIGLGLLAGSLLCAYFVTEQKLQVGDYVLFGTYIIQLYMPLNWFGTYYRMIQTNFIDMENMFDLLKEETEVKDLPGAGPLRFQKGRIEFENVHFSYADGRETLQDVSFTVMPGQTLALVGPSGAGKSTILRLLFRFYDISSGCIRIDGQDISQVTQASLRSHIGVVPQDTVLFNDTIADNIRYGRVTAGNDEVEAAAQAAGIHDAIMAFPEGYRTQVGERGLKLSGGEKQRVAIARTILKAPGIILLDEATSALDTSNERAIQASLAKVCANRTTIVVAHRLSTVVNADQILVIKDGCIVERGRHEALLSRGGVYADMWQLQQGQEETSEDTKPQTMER
eIF4H inh: human eIF4H binding inhibitors, primary screen, translation initiation inhibitor project, biochemical, uHTS, fluorescence polarization; Eukaryotic translation initiation factor 4H (Homo sapiens), Q15056; eIF4H fluorescence polarization binding assay; inhibition, % at 35 µM; 290,000 tested, 0.94% active; AID 2012, 2009;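 note: calls also rest on retests at 20 µM and on dose response follow-up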
MLLE-PAM2 inh: inhibitors of PABP1 MLLE–PAM2 peptide binding, primary screen, biochemical, fluorescence polarization, FITC-PAM2, GST-MLLE | inhibition, % at 20 µM | Polyadenylate-binding protein 1 (Homo sapiens), P11940 | 360,000 tested, 0.36% active; in the data active = inhibition above about 35%, passing the limit was not always enough;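 note: plate controls were DMSO wells with GST-MLLE for no effect and wells lacking GST-MLLE protein for full effect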
* marks the source's active call; other numbers are inactive results; i = inactive; ? = inconclusive; nt = no result given; + = active, no number. An excerpt weighted towards active compounds, which were near 2.6% of everything screened. Unless noted, the rule behind the calls is not given here.

SMILES | PHOSPHO1 inh | PABP FP inh | AI-2 QS modul | ABCB6 inh 2 | eIF4H inh | MLLE-PAM2 inh
CCC(=O)NC(c1ccccc1OC)c1ccc2cccnc2c1O (stereo not given) | 6.3 | i | -30.5 | 97.0 | 8.6 | 0.1
O=C1/C(=C\c2ccco2)NC(=S)N1c1ccccc1 | 20.0 | + | 35.7 | 115.0 | 60.4 | 1.4
S=C(NCCc1ccccc1)N1CCC2CC1c1cc(-c3ccc4c(c3)OCO4)ccc12 (stereo not given) | nt | nt | nt | 91.0 | nt | -55.1
Cn1nc(-c2ccccn2)nc2c(=O)n(C)c(=O)nc1-2 | 34.7 | i | -92.4* | 106.0 | 45.4 | 1.5
COc1cc(NC(=O)Nc2cccn3nc(COCCO)nc23)cc(OC)c1OC | nt | nt | nt | 98.0 | nt | 12.8
COc1ccc(C2C(C(=O)c3ccco3)=C(O)C(=O)N2c2nnc(C)s2)cc1OC (stereo not given) | 31.0 | ? | -0.6 | 97.0 | ? | 44.0*
COc1cccc(CNC(=O)Cn2cccc2C(=O)c2ccccc2C)c1 | 64.0* | nt | 10.3 | 98.0 | nt | -19.6
CS(=O)(=O)N(CC(=O)NC1CCCC1)C1CCCCC1 | -37.3 | i | -7.2 | 97.0 | 1.3 | -1.9
CC1=CC2=C(C=O)C(=O)C(C)(O)C(O)C2=CO1 (stereo not given) | nt | nt | nt | 98.0 | nt | 7.7
Cn1nc(C2CC2)cc1NC(=O)C1(C)CCN1C(=O)c1ccccc1CCc1ccccc1 (stereo not given) | nt | nt | nt | 98.0 | nt | 11.8
CCOC(=O)c1c(N)sc2c1CCS(=O)(=O)C2 | 78.9* | i | 13.3 | 105.0 | 18.4 | 38.9*
Cc1c(NC(=O)COC(=O)Cc2ccc(Br)cc2)c(=O)n(-c2ccccc2)n1C | nt | nt | nt | 90.0 | nt | -18.2
CCCS(=O)(=O)NC(=O)C1(C)CCN(C(=O)c2cccs2)C1 (stereo not given) | nt | nt | nt | 100.0 | nt | -0.3
CCOC(=O)c1c(NC(=O)c2noc3c2CCCC3)sc(C)c1C | 92.3* | i | nt | nt | -0.7 | nt
COc1ccc(NS(=O)(=O)c2ccc(N3CCCC3)c(NC(=S)Nc3ccc(SC(F)F)cc3)c2)cc1 | 47.4 | i | 21.2 | 98.0 | -12.3 | 40.3*
COc1ccc(N=C2S/C(=C\c3ccc(N4CCOCC4)o3)C(=O)N2CCc2c[nH]c3ccccc23)cc1 | 8.1 | i | 10.0 | i | 6.7 | 67.9
CCCS(=O)(=O)NC(=O)C1(C)CCN(C(=O)c2ccc(OC)c(F)c2)C1 (stereo not given) | nt | nt | nt | 99.0 | nt | 7.6
Cc1cc(C)n(-c2nc(NCCO)c3c4c(sc3n2)CCCC4)n1 | 80.7* | i | 21.1 | 101.0 | -15.4 | 8.3
CCCCn1c2c(c(=N)c3c1CCC3)CCC2 | 95.3* | i | nt | 108.0 | 4.5 | -112.5
CCN1C(=O)[C@@H]2[C@@H]3CN(S(=O)(=O)c4ccc(C)cc4)[C@@H](c4ccccc4F)[C@@H]3C(=O)C[C@@H]2C1=O | nt | nt | nt | 98.0 | nt | -15.5
Cc1ccc(C(=O)c2ccc([N+](=O)[O-])cc2)cc1 | 8.5 | i | 13.0 | 98.0 | 5.3 | -16.1
Cc1oc2c(C)c(O)ccc2c(=O)c1N1C(=O)c2ccccc2C1=O | -14.5 | i | 37.4 | 98.0 | -7.5 | -7.5
Fc1ccccc1N1CCN(C(c2ccnc3ccccc23)c2nnnn2-c2ccc3c(c2)OCCO3)CC1 (stereo not given) | nt | nt | nt | 95.0 | nt | nt
CC1C(=O)N(Cc2cn(Cc3ccco3)nn2)CCS(=O)(=O)N1Cc1ccc(-c2ccc(F)cc2Cl)cc1 (stereo not given) | nt | nt | nt | 98.0 | nt | -41.6
CCOC(=O)C1CCN(C(c2cc3ccc(C)cc3[nH]c2=O)c2nnnn2C2CCCCC2)CC1 (stereo not given) | 91.7* | i | 53.2 | 90.0 | -3.5 | -28.4
SMILES | PHOSPHO1 inh | PABP FP inh | AI-2 QS modul | ABCB6 inh 2 | eIF4H inh | MLLE-PAM2 inh
CC(C)CNc1nc(=S)nc(N(C)C)[nH]1 | -10.9 | i | 15.9 | 97.0 | -12.4 | 43.1*
Cc1ccc(C(=O)NC(=S)Nc2ccccc2C(F)(F)F)cc1 | 25.3 | i | -87.1* | 105.0 | -0.8 | 35.5
COc1c(C)cc(C(O)c2ncc(-c3ccccc3C(F)(F)F)[nH]2)cc1C (stereo not given) | nt | nt | nt | 87.0 | nt | -7.7
Cc1ccccc1N(CC(=O)Nc1ccc(S(=O)(=O)N2CCOCC2)cc1)S(C)(=O)=O | 62.8* | i | 21.4 | 101.0 | -6.6 | 9.1
Cc1cc(Cl)c(OCCCN(C)C)c(Br)c1 | 62.7* | i | 9.8 | 98.0 | 0.4 | 4.0
CCC1OC(C)Cc2[nH][nH]c(=O)c21 (stereo not given) | nt | nt | nt | 125.0 | nt | nt
CN(Cc1cn(-c2ccccc2)nc1-c1ccc2c(c1)OCO2)Cc1nccn1C | -0.5 | i | 21.5 | 93.0 | -6.9 | 5.6
COc1cccc(-c2cnc(C(O)c3c(C)cc(C)cc3C)[nH]2)c1 (stereo not given) | nt | nt | nt | 98.0 | nt | -3.2
CCCC(C)C(=O)Nc1nc(C)c(-c2csc(Nc3ccccc3OC)n2)s1 (stereo not given) | 74.3* | i | 25.0 | 103.0 | -5.7 | 5.4
O=C1NC(c2ccccc2Br)=N/C1=C\c1ccco1 | 22.5 | + | 12.5 | 109.0 | 57.1* | 3.7
Cc1ccc(C(=O)NNC(=O)c2ccncc2)cc1C | nt | i | 19.9 | 103.0 | -6.8 | -1.1
Cc1cc(C)c(NC(=O)c2cc3c(nc4sccn43)s2)c(C)c1 | 71.1* | i | 18.9 | 99.0 | -0.7 | -63.1
Cc1ccc(C(=O)NC(=S)NNC(=O)c2ccc([N+](=O)[O-])cc2)cc1 | -67.3 | i | -85.9* | 97.0 | 9.2 | 24.4
Cn1cc(-c2cccc3nncn23)cn1 | nt | nt | nt | 93.0 | nt | 0.2
CCc1n[nH]c(=S)n1/N=C/c1ccc(-c2ccc(Br)cc2)o1 | nt | nt | 17.6 | 96.0 | nt | -117.2
Cc1ccc(-c2cc(-c3ccco3)c3c(N)c(C(=O)NN)oc3n2)cc1 | 11.7 | ? | 12.2 | 123.0 | ? | -43.1
COc1cccc(/C=N/Nc2ccc(S(=O)(=O)O)cc2)c1O | 92.2* | i | 13.2 | 104.0 | 18.8 | -1.1
CCn1c(SCC(=O)Nc2ccccc2)nc2c1c(=O)n(C)c(=O)n2C | 24.2 | i | 15.4 | 98.0 | -9.2 | 1.8
O=C(CSc1nc2sccc2c(=O)[nH]1)N1CCN(c2ccccc2)CC1 | 27.6 | + | 18.0 | 100.0 | 61.5 | -86.4
CN(C)c1ccc(NC(=O)c2sc(SCC(=O)Nc3nccs3)nc2N)cc1 | 67.3* | i | 15.8 | 93.0 | 1.9 | 17.2
Cc1[nH]nc2c1C(c1ccc(F)cc1)C(C#N)=C(N)O2 (stereo not given) | -5.5 | i | 25.8 | 100.0 | 1.6 | 6.8
S=c1[nH]nc(-c2cc(-c3ccco3)[nH]n2)n1-c1cccc2ccccc12 | 93.8* | ? | -39.2 | 103.0 | ? | 0.9
COc1ccc(C(=O)N/C(=C\c2ccco2)C(=O)NCc2cccnc2)cc1 | 4.7 | i | 8.6 | 105.0 | 60.7* | 15.1
